HT1080 IDH1KD tx: HT-1080 IDH1 knockdown cell toxicity (counter line); HT-1080 IDH1 knockdown viability, ATP luminescence, 48 h; Potency, µM (titrated, usually from 46.1 µM), without a hit: at the top dose activity, negative = toxicity, actives largely listed as cytotoxic; 360,000 tested, 2% active; AID 686971;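 further: potency means the concentration at half of the fitted maximal effect; 0% = DMSO wells and -100% = cell-free medium wells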
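Viability of IDH1-knockdown HT-1080 fibrosarcoma cells was assessed by CellTiter-Glo after 48 h at 37 °C with titrated compound; concentration-effect curves were classified by fit quality and response size.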
TDP1 cell noCPT: qHTS for Inhibitors of human tyrosyl-DNA phosphodiesterase 1 (TDP1): qHTS in cells in absence of CPT; AID 686978, 2013; Potency, µM (series often up to 46.2 µM), inactives show top-dose activity change, negative = growth inhibition, hits mostly inhibitors; DT40 Tdp1-/- hTDP1 cells, no CPT, ATP luminescence, 48 h; 420,000 tested, 15% active; further: potency means the concentration at half of the fitted maximal effect; nearly all actives have a fitted effect of over 55% in size
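Readout: luminescence from CellTiter-Glo after 30 min in the dark at RT. Cells: DT40 Tdp1-/- with stable hTDP1, 400/well. Exposure: compounds alone, ≥48 hr, 37 °C.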
TDP1 cell CPT: growth inhibition of DT40 Tdp1-/-;hTDP1 cells with camptothecin (screen for TDP1 inhibitors). chicken DT40 Tdp1-/-;hTDP1 cells + 20 nM CPT, ATP luminescence, 48 h. Potency, µM (highest dose often 46.2 µM), for the others: at the top dose activity change, negative = growth inhibition, usual class: inhibitors. 420,000 tested, 12% active; further: potency means the concentration at half of the fitted maximal effect; nearly all actives have a fitted effect of over 55% in size
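Chicken DT40 Tdp1-/- cells complemented with human TDP1, 400 cells/well, exposed to compounds plus 20 nM camptothecin for at least 48 h at 37 C; viability read as ATP content by CellTiter-Glo luminescence.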
ELG1 DNA repair: ELG1-dependent DNA repair inhibition; HEK293T ELG1-luciferase reporter, luminescence, 16 h; DNA damage induced by 5-fluorouridine; Potency, µM (series often up to 46.1 µM), inactives show at the top dose activity change, negative = inhibition, hits mostly inhibitors; 330,000 tested, 2.3% active; further: potency means the concentration at half of the fitted maximal effect; nearly all actives have a fitted effect of over 55% in size
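Overnight (16 hr) co-exposure of 2,000 cells/well to 5-fluorouridine and compound at 37 °C preceded detection. Luciferase was quantified via ONE-Glo luminescence; loss of signal denotes inhibition.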
IL1B secr inh: blocks inflammasome-driven IL-1 beta release; THP-1 LPS/ATP IL-1B secretion, AlphaLISA, 16 h; active compounds read low; 360,000 tested, 4.7% active; activity change, % at 57.5 µM; in the data active means activity change below about -50%; inconclusive means mostly about -30% to -49%
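THP-1 cells pretreated 1 hr with compounds (up to 57.5 uM final), then stimulated with LPS (250 ng/mL final) plus ATP (1.25 mM final); secreted IL-1B measured by AlphaLISA after 16 hr, decreased signal indicating inhibition.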
HT1080NT lethal: kills 2HG-producing HT-1080-NT fibrosarcoma cells; HT-1080-NT fibrosarcoma viability, CellTiter-Glo ATP luminescence, 48 h; Potency, µM (top dose mostly 46.1 µM), without a hit: at the highest dose activity, negative = less viability, most hits filed as cytotoxic; 360,000 tested, 1.6% active;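 further: NT is the 2HG producing partner of a matched IDH1 knockdown line; potency means the concentration at half of the fitted maximal effect; 0% = DMSO-treated cells and -100% = media-only wells without cells; nearly all actives have a fitted effect of over 55% in size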
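750 cells/well, RPMI + 5% FBS; 2 h settle, compound pin-transfer, 48 h at 37 degrees C. CellTiter-Glo 10 min RT, luminescence. Normalized to DMSO and media-only wells.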
* marks the source's active call; other numbers are inactive results; u = inconclusive; x = not tested or not shown. Rows were chosen to be rich in hits. Some 19% of all compounds tested hit in one or more screens of this group. Unless noted, the call rests on the fitted dose curve; in most records, active means well fitted curve in the direction sought with a large enough effect; inconclusive means small, poorly fitted or top-dose-only effect, or another doubt; inactive means no such curve, though single readings can be large; an effect the other way counts as inactive or inconclusive. Unless noted, on the % scale 0 is the no-effect control and ±100 the full control effect.

SMILES | HT1080 IDH1KD tx | TDP1 cell noCPT | TDP1 cell CPT | ELG1 DNA repair | IL1B secr inh | HT1080NT lethal
O=C1CCC[C@@H]2[C@H](Cc3ccccc3)[C@@H](O)C[C@@H]3CCN1[C@@H]32 | -1% | u | -21% | x | 20 | 14%
COc1ccc(-c2nc3cc(NC(=O)Cc4ccc(OC)c(OC)c4)ccc3o2)cc1 | -11% | u | u | u | u | -7%
COc1ccc(S(=O)(=O)c2c(Nc3ccc(F)cc3)sc(C(=O)c3ccc4c(c3)OCO4)c2N)cc1 | x | -10% | -12% | x | x | x
Cc1ccc(CNC(=O)CCCn2c(=O)c3ccccc3n(CC(=O)Nc3ccc(C)cc3)c2=O)cc1 | x | -7% | -19% | x | x | x
C=CCNC(=O)c1c[nH]c2ccc(S(=O)(=O)N(C)c3ccc(OCC)cc3)cc2c1=O | 0% | 21µM* | 21µM* | u | 34 | 0%
CCOc1ccc(OCC)c(NC(=O)c2cc(S(=O)(=O)N3CCCC3)cn2C)c1 | x | u | -22% | x | x | x
COc1ccc(C2=NN(C(=O)c3ccco3)C(c3cc4ccccc4nc3Cl)C2)cc1 (stereo not given) | 18% | u | u | 8% | 10 | 14%
Cc1cccc(CN2C(=O)N(c3ccc(C(C)C)cc3)S(=O)(=O)c3ccccc32)c1 | x | 23µM* | u | x | x | x
CCOc1ccc(C2NC(=O)C(C#N)=C(S)N2c2ccc(C)cc2)cc1OC (stereo not given) | -14% | u | u | 0% | -59* | -7%
Cc1cc(NC(=O)c2cc(-c3cccnc3)nc3c(C)c(C)ccc23)no1 | u | 16µM* | u | 23µM* | -18 | -22%
O=C(Nc1cccc(-c2cccc(Cl)c2)c1)C1CCN(Cc2ccc(CO)o2)CC1 | 16µM* | u | u | -22% | -81* | 16µM*
O=S(=O)(c1ccccc1)c1cnc(-c2ccccc2)nc1N1CCCC1 | -19% | 18µM* | -27% | -17% | -10 | -1%
NC(=O)c1ccc[n+](CCC[n+]2cccc(C(N)=O)c2)c1 | 6% | -1% | 1% | 7% | 13 | 6%
Cc1c(Cl)ccc2sc(NC(=O)c3ccc(S(=O)(=O)N4CCCc5ccccc54)cc3)nc12 | x | 18µM* | u | x | x | x
CC(C)CNC(=O)CC(=O)N/N=C/c1ccc(F)cc1 | -1% | -3% | -9% | 5% | -7 | 0%
Cc1ccc(NC(=O)COC(=O)Cc2ccsc2)cc1S(=O)(=O)N(C)C | -9% | 10% | -14% | 22% | -25 | -4%
O=C1C(c2ccc(F)cc2)N(Cc2ccc3c(c2)OCO3)C(=O)CN1C1CCCCCC1 (stereo not given) | 6% | 15µM* | u | -12% | -14 | 2%
Cc1ccc(C)c(C(=O)CC2(O)C(=O)N(C)c3ccccc32)c1 (stereo not given) | 10% | 4% | -16% | -2% | 24 | 0%
CC(C)c1ccc2[nH]c(O)c(N=NC(=S)NCCc3ccccc3)c2c1 | u | 8.2µM* | 18µM* | u | 28 | u
CC[N+](CC)(CC)CCCCOc1ccc2c(c1)C(=O)c1cc(OCCCC[N+](CC)(CC)CC)ccc1-2 | -8% | u | u | 7% | 3 | -2%
Cc1ncc(CO)c(/C=N/NC(=S)Nc2ccc(C(C)C)cc2)c1O | u | 21µM* | 15µM* | u | 166 | 3%
CCOC(=O)C1(C)Oc2ccccc2C(C(=O)OC)=C1C(=O)OC (stereo not given) | 1% | 16µM* | u | -4% | 24 | 8%
Cc1ccc(S(=O)(=O)N2[C@@H](c3ccc(C(C)(C)C)cc3)C(C(=O)O)=CC[C@H]2c2ccc(C(C)C)cc2)cc1 | u | u | u | 16µM* | -7 | u

Compound activity deposited in PubChem BioAssay by National Center for Advancing Translational Sciences (NCATS).
